CBX7 AlphaScr – inhibitors of human CBX7 binding to H3K27me3 peptide | O95931 | AlphaScreen His6-CBX7 / biotin-H3K27me3 peptide binding; stronger effect = lower value | normalised signal (fraction of DMSO) (concentration not given with the values) | 66,000 compounds, 1.1% hits | AID 1224903; in the data active = normalised signal below about 0.5
Target sequence (O95931 whole entry, looked up): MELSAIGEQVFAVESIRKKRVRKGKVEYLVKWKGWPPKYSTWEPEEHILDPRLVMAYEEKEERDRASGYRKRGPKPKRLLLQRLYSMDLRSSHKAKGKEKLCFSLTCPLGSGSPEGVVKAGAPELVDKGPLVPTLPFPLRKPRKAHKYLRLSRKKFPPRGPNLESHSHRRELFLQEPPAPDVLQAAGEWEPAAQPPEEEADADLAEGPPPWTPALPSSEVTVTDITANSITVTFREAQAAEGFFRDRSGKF
* marks the source's active call; other numbers are inactive results. Shown is part of a subset that was picked to be rich in hits.

What do the screens show for `Cc1ccccc1N1C(=O)c2ccccc2C1Nc1ccc(Br)cc1F` (stereo not drawn)?
CBX7 AlphaScr: 0.97

How did COC(=O)c1c[nH]n2c(NC3CCCCC3)c(-c3ccc(OC)cc3)nc12 do in these assays?
CBX7 AlphaScr: 0.32*

Results for COc1ccc(CNCCC(c2ccccc2)c2ccc3c(c2)OCO3)cc1 (stereo not drawn) ?
CBX7 AlphaScr: 0.9

How did O=C(Cn1nc(-c2ccc(Cl)cc2)ccc1=O)NCCCN1CCC(Cc2ccccc2)CC1 do in these assays?
CBX7 AlphaScr: 1

What do the screens show for `CCCCCCC1CCC(c2ccc(C#N)cn2)CC1` (stereo not drawn)?
CBX7 AlphaScr: 1.3

Results for COC(=O)c1nnn(-c2nonc2N)c1CSc1nc2ccccc2o1 ?
CBX7 AlphaScr: 1

How did Cc1ccccc1OCCCCCc1c(C)n[nH]c1C do in these assays?
CBX7 AlphaScr: 0.97

What do the screens show for `N#Cc1nc(COc2ccc(F)cc2)oc1N1CCCCCC1`?
CBX7 AlphaScr: 0.5*

What do the screens show for `COc1ccc(C2=NOC(C(=O)Nc3cccc(C(F)(F)F)c3)C2)cc1OC` (stereo not drawn)?
CBX7 AlphaScr: 1

Results for COc1ccccc1C(CCNCc1ccc(OC(C)C)cc1)c1ccc2c(c1)OCO2 (stereo not drawn) ?
CBX7 AlphaScr: 0.17*

Results for O=C(NCCCN1CCOCC1)c1cc(Nc2ccccc2)nc2ccccc12 ?
CBX7 AlphaScr: 1.1

How did Cc1ccc2nc(-c3c[nH]c4ccccc34)c(Nc3ccc4c(c3)OCO4)n2c1 do in these assays?
CBX7 AlphaScr: 0.92

How did Cc1oc(-c2cccc(Cl)c2)nc1CN1CCCC(C(=O)NCCC(C)C)C1 (stereo not drawn) do in these assays?
CBX7 AlphaScr: 1

What do the screens show for `CC1=C(C(=O)Nc2ccc(C)cn2)C(c2ccc(Cl)cc2)C2=C(CCCC2=O)N1` (stereo not drawn)?
CBX7 AlphaScr: 0.94

Results for COc1ccc(CNC(=O)CCc2cn(C)c3ccccc23)c(OC)c1 ?
CBX7 AlphaScr: 1

What do the screens show for `CN(c1ccccc1)S(=O)(=O)c1ccc(C(=O)Nc2nnc(-c3ccc(Cl)s3)o2)cc1`?
CBX7 AlphaScr: 0.39*

Results for COc1ccc(-c2nc(-c3ccccc3)c(-c3ccc(F)cc3)[nH]2)cc1OC ?
CBX7 AlphaScr: 0.38*

How did CCCCC(CC)CNS(=O)(=O)c1ccc2c(c1)CCN2C(C)=O (stereo not drawn) do in these assays?
CBX7 AlphaScr: 1.2

What do the screens show for `COc1ccccc1-c1nnc(NC(=O)c2ccc(S(=O)(=O)N3CC(C)OC(C)C3)cc2)o1` (stereo not drawn)?
CBX7 AlphaScr: 0.68

Results for Cc1cc(=O)n2nc(N3CCCC(C(=O)NC4CCCC(C)C4C)C3)sc2n1 (stereo not drawn) ?
CBX7 AlphaScr: 0.94

How did CCN(CCN(C)C)S(=O)(=O)c1ccc2c(c1)CCN2C(C)=O do in these assays?
CBX7 AlphaScr: 1.3

What do the screens show for `CCCN(CCC)C(=O)CCS(=O)(=O)c1ccc2c(c1)CCN2C(=O)CC`?
CBX7 AlphaScr: 0.98

How did COc1ccc(Cl)cc1N(C)C(=O)Cc1c(C(=O)O)[nH]c2ccc(Cl)cc12 do in these assays?
CBX7 AlphaScr: 1.1

How did CCCCC(=O)Nc1c2c(nc3c1CCC3)CCCC2 do in these assays?
CBX7 AlphaScr: 1

Results for CCCCCCCNC(=O)c1c[nH]c2ccc(S(=O)(=O)N(CC)CC)cc2c1=O ?
CBX7 AlphaScr: 0.99

What do the screens show for `O=C1CN(C(=O)c2cccc(Br)c2)C(c2ccc(F)cc2)c2cc(F)ccc2N1` (stereo not drawn)?
CBX7 AlphaScr: 0.97

How did CCCCN(CCCC)S(=O)(=O)c1ccc(C(=O)Nc2nc(-c3ccccn3)cs2)cc1 do in these assays?
CBX7 AlphaScr: 0.93

Results for CCc1ccc(C(=O)CC2(O)C(=O)N(Cc3ccccc3C)c3ccccc32)cc1 (stereo not drawn) ?
CBX7 AlphaScr: 0.45*

How did CC(C)c1ccc(NC(=O)c2cnc(N3CCN(c4ncccn4)CC3)c3ccccc23)cc1 do in these assays?
CBX7 AlphaScr: 1.1

How did COc1ccc(Nc2ncc(C(=O)Nc3ccc(C(C)C)cc3)c3ccccc23)cc1 do in these assays?
CBX7 AlphaScr: 0.85

Results for C/C(=C\c1ccccc1)c1nc2ccc(Cl)cn2c1Nc1ccc(Cl)cc1 ?
CBX7 AlphaScr: 1

Results for O=C(NCCCn1ccnc1)C(=O)NCCc1ccccc1 ?
CBX7 AlphaScr: 1.2

How did COc1ccc(CNc2ccc3c(c2)ncn3-c2ccc(C)cc2)cc1 do in these assays?
CBX7 AlphaScr: 0.27*

How did CCN1CCn2c3c(c4cc(Cl)ccc42)CCCC31 (stereo not drawn) do in these assays?
CBX7 AlphaScr: 0.98

How did CCOc1ccccc1NC(=O)CSc1nccn1-c1cccc(OC)c1 do in these assays?
CBX7 AlphaScr: 0.48*

How did CN(C)S(=O)(=O)c1ccc(C(=O)N2CC(=O)Nc3ccc(Cl)cc3C2c2ccc(F)cc2)cc1 (stereo not drawn) do in these assays?
CBX7 AlphaScr: 1.2

How did Brc1ccc(CNc2ccc3c(c2)ncn3-c2ccccc2)cc1 do in these assays?
CBX7 AlphaScr: 0.24*

What do the screens show for `CC(CNC(=O)C1CCCN(c2nc3ccccc3[nH]2)C1)c1ccccc1` (stereo not drawn)?
CBX7 AlphaScr: 0.87

What do the screens show for `CNC(=O)CN1C(=O)COc2ccc(S(=O)(=O)N3CCCC3)cc21`?
CBX7 AlphaScr: 0.92

What do the screens show for `Cc1ccc(Nc2c(-c3ccccn3)nc3cc(C)ccn23)cc1`?
CBX7 AlphaScr: 0.00096*

Results for COC(=O)c1c[nH]n2c(NCCc3ccccc3)c(-c3cccc(OC)c3)nc12 ?
CBX7 AlphaScr: 0.86

What do the screens show for `Cc1ccc(-c2nc(CS(=O)(=O)CC(=O)Nc3ccccc3C)c(C)o2)cc1`?
CBX7 AlphaScr: 1.1

Results for COc1ccc(NC(=O)c2c[nH]n3c(=O)cc(C4CCN(C(=O)OC(C)(C)C)CC4)nc23)cc1Cl ?
CBX7 AlphaScr: 0.96

What do the screens show for `CNc1oc(-c2ccc(OC)cc2)nc1S(=O)(=O)c1ccccc1`?
CBX7 AlphaScr: 1.1

Results for COc1ccccc1NC(=O)c1c(NC(=O)c2ccccc2)sc2c1CCC2 ?
CBX7 AlphaScr: 1.2

Results for CCCCCCCNC(=O)COc1ccc2c(c1)C(=O)CC(C)(C)O2 ?
CBX7 AlphaScr: 1

How did O=C(Nc1nc(N2C(=O)c3ccccc3C2=O)n(-c2ccccc2)n1)c1ccc(F)cc1 do in these assays?
CBX7 AlphaScr: 0.09*

How did Clc1ccc2c(c1)C(c1ccccc1)=NNC(c1ccc(Br)cc1)=N2 do in these assays?
CBX7 AlphaScr: 1

Results for Cc1ccc(S(=O)(=O)Nc2ccc3nc(-c4ccccc4)oc3c2)cc1 ?
CBX7 AlphaScr: 0.97

What do the screens show for `COc1ccc2nc(N3CCC(C(=O)NCc4cccnc4)CC3)sc2c1`?
CBX7 AlphaScr: 0.9

How did COc1cccc(-n2ccnc2SCC(=O)Nc2ccc(OC)cc2OC)c1 do in these assays?
CBX7 AlphaScr: 0.97

What do the screens show for `Cc1ccccc1Nc1c(-c2ccccn2)nc2ccccn12`?
CBX7 AlphaScr: 0.13*

Results for COC(=O)c1c[nH]n2c(=O)c(Cc3ccccc3C)c(C)nc12 ?
CBX7 AlphaScr: 1.1

How did Cc1cccc(-n2ccnc2SCC(=O)Nc2ccc3c(c2)OCO3)c1C do in these assays?
CBX7 AlphaScr: 0.79

Results for COC(=O)c1c(NC(=O)C(C)Oc2ccc(C)c(C)c2)sc2c1CCCC2 (stereo not drawn) ?
CBX7 AlphaScr: 1.1

How did CC(C)OCCCNC(=O)C1C2C=CC3(CN(Cc4ccccc4Cl)C(=O)C13)O2 (stereo not drawn) do in these assays?
CBX7 AlphaScr: 1

Screens from PubChem BioAssay.
